Shiga inhibitor: Shiga toxin inhibition; Vero cells, Shiga toxin protein synthesis inhibition reporter; hit rate 9.2% among 290,000; AID 2315; inhibition, % at 38.7 µM; in the data active means inhibition mostly above about 28%, no sharp cut-off; inactive means mostly below about 43%; further: 0% is about no effect
Pf growth 96h: P. falciparum growth inhibition at 96 hours | P. falciparum luciferase reporter growth, 96 h | Potency, µM (highest dose often 28.7 µM), for inactives: at the top dose activity change, negative = inhibition, hits mostly inhibitors | hit rate 6.9% among 320,000 | AID 504834; further: potency means the concentration at half of the fitted maximal effect; on the % scale 0 is the no-effect control and ±100 the full control effect
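Compounds incubated with erythrocytes infected by luciferase-expressing P. falciparum (2% hematocrit, 0.05% parasitemia final) for 96 hours, 37 C in 5% CO2. Growth inhibition scored as decreased luciferase luminescence.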
Pf growth 48h: inhibits P. falciparum growth in the first generation, 48 h | P. falciparum luciferase growth in erythrocytes, 48 h | Potency, µM (titrated, usually from 28.7 µM), inactives show top-dose activity change, negative = inhibition, usual class: inhibitors | hit rate 5.9% among 310,000; further: potency means the concentration at half of the fitted maximal effect; on the % scale 0 is the no-effect control and ±100 the full control effect
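Growth was read as firefly luciferase luminescence after a 48 h, 37 C, 5% CO2 exposure of compounds to reporter-bearing P. falciparum cultures (0.1% parasitemia, 2% hematocrit final) in Albumax-supplemented RPMI 1640.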
Cycloheximide cs: counter-screen for Shiga toxin inhibitors: cycloheximide protein synthesis inhibition. cell reporter, cycloheximide protein synthesis inhibition counterscreen. max response, %. hit rate 12% among 300,000; in the data active means max response mostly above about 13%, no sharp cut-off; inactive means mostly below about 14%; further: read at 38.3 µM for the half of the compounds with a filed dose; 0% is about no effect
NS1 inh: blocks influenza NS1 protein function. hit rate 0.4% among 270,000. Potency, µM (top dose mostly 46.1 µM), without a hit: at the top dose activity, positive = more growth; calls by dose curve; further: potency means the concentration at half of the fitted maximal effect; actives are rising curves; nearly all actives have a fitted effect of over 50% in size
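OD600 was taken as the measure of yeast growth restored by compound in an NS1-expressing S. cerevisiae strain. Cells had been washed out of glucose medium and diluted 1:100 into galactose -URA medium, pH 6.0.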
Starred values were filed as active, the others as inactive; i = inactive; ? = inconclusive; . = no result shown; + = active, no number; [ ] = dose if it differs, or a comment. In the library only some 21% were active in any assay of this set; here they are far more common. Unless noted, the call rests on the fitted dose curve; in most records, active means well fitted inhibition curve with a large enough effect; inconclusive means small, poorly fitted or top-dose-only effect, or another doubt; inactive means no such curve, though single readings can be large or run the other way.

SMILES | Shiga inhibitor | Pf growth 96h | Pf growth 48h | Cycloheximide cs | NS1 inh
Cc1ccc(OCc2nc(-c3ccccn3)no2)c(Br)c1 | 21 | 2.3µM* | 14% | 11 | -34%
Cc1cc2oc(=O)cc(Cn3ccnc3)c2cc1Cl | 4 | 38% | 9% | -2 | 1%
O=C(Cc1cccs1)N/N=C/c1ccccc1 | 27 | 7% | 27% | 15 | -3%
O=C(c1cc(-c2ccco2)on1)N1CCCc2ccccc21 | 105* | -19% | 51% | 16* | -49%
COc1ccc(OCc2n(CC(=O)OC3CC(C)CCC3C(C)C)c3ccccc3[n+]2C)cc1 (stereo unspecified) | -20 | ? | 1µM* | -8 | -9%
O=C(NC1=NCCS1)c1cccs1 | 11 | ? | ? | -3 | 5%
Cc1cc(/C=C2\SC(=S)NC2=O)c(C)n1-c1ccccc1 | 58* | -7% | 112% | 44* | 1%
COc1cccc(CNC(=O)CCN2C(=O)[C@@H]3Cc4ccccc4CN3C2=O)c1 | -8 | 43% | -4% | -4 | 5%
C/C(=N\NC(=S)NC1CCCCC1)c1ccc(O)cc1 | 23 | ? | -59% | 8 | .
O=C(CCn1cccc1)NC1CCCc2ccccc21 (stereo unspecified) | -14 | 6.6µM* | 6% | -3 | ?
Cc1cccc(NC(=O)C2CCCN2C(=O)NC2CCCCC2)c1 (stereo unspecified) | -10 | -20% | 30% | 11 | 1%
COc1ccc(-c2csc(NC(=O)COc3ccc(N(C)S(=O)(=O)c4ccc(C)cc4)cc3)n2)cc1 | 18 | ? | ? | 11 | ?
COC(=O)c1cc(COc2ccc3c4c(c(=O)oc3c2)CCC4)c(C)o1 | -5 | -19% | . | 1 | 1%
Cc1ccc(OC(C)C(=O)N2CCCc3ccccc32)cc1 (stereo unspecified) | -4 | ? | . | -4 | -8%
COCCn1c(=NC(=O)/C=C/c2cccs2)sc2cc(NC(C)=O)ccc21 | -12 | 8.3µM* | ? | -1 | 6%
CN(C)S(=O)(=O)c1ccc(NC(=O)CN2C(=O)NC3(CCCC3)C2=O)cc1 | -6 | 3% | 0% | -8 | 1%
CCS(=O)(=O)NCC(c1ccco1)N1CCN(c2ccccc2)CC1 (stereo unspecified) | -26 | -13% | 5% | 0 | 5%
COCCCNC(=O)C1CCCN(S(=O)(=O)c2cccc3nsnc23)C1 (stereo unspecified) | 1 | -19% | 9% | 3 | 5%
COc1ccc(-c2cn(Cc3cccc(OC)c3)nn2)cc1 | 82* | -42% | -78% | 29* | 7%
O=C(/C=C/c1ccco1)NC(=S)Nc1ccc(Cl)cn1 | 88* | . | 10% | 29 | 0%
c1ccc(C2CSc3ccccc3N2)cc1 (stereo unspecified) | 102* | 163% | 152% | 64* | 3%
N#Cc1c(NC(=O)c2ccncc2)sc2c1CCC2 | 47* | 73% | 54% | 17* | -17%
CS(=O)(=O)N1N=C(c2cccs2)CC1c1ccccc1O (stereo unspecified) | -5 | 7% | -16% | -2 | 2%
Cc1nc2ccc(Cl)cc2nc(C)/c1=N\O | 50 | 178% | 36% | 28* | -65%
O=C(CCS(=O)(=O)c1ccccc1)N1CCN(c2ccccc2F)CC1 | 110* | 9% | 162% | 35* | -11%
SMILES | Shiga inhibitor | Pf growth 96h | Pf growth 48h | Cycloheximide cs | NS1 inh
O=C1[C@@H]2Cc3c([nH]c4ccccc34)C(c3ccccc3)N2C(=O)CN1C1CCN(Cc2ccccc2)CC1 (stereo partly specified) | -6 | 0.74µM* | 9%[0.00184 µM] | -10 | 1%
CCc1c(C)sc(NC(=O)c2ccoc2C)c1C(N)=O | 12 | ? | 27% | 22* | -12%
CCN(CC)S(=O)(=O)c1ccc(OC)c(NC(=S)Nc2cccc(C)c2C)c1 | -14 | -21% | -13% | 24* | 18%
COc1ccccc1Nc1nc(C2(C)CCC(=O)O2)cs1 (stereo unspecified) | 62* | 1% | 60% | 52* | -6%
O=C(Cn1c(C(F)(F)F)nc2ccccc21)c1ccc(Br)cc1 | -18 | ? | -21% | -5 | 15%
CCOc1ccc(-n2c(-c3ccccc3)c[n+]3c2CCC3)cc1 | -5 | ? | ? | 2 | 4%
CCN(CC)S(=O)(=O)c1cc(C(=O)NCCN2CCOCC2)ccc1Cl | 12 | -5% | -3% | -1 | .
CCOc1ccc(OCc2ccc(C(=O)NC(C)C)o2)cc1 | 43* | 12µM* | ? | 40* | -11%
CS(=O)(=O)c1ccc(-c2csc(-c3cccnc3)n2)cc1 | 54 | -16% | . | 39* | -1%
CC(NC(=O)CN1CCCC1)c1ccccc1 (stereo unspecified) | 1 | 0% | -2% | 1 | -2%
CCOc1ccc2[nH]c(=O)c(C(c3nnnn3Cc3ccco3)N3CCC(C)CC3)cc2c1 (stereo unspecified) | -9 | 25% | ? | 0 | -20%
CCOC(=O)Nc1nnc(-c2ccccc2OC)s1 | 33* | 12% | 56% | 21* | -14%
CCOc1ccc(C(O)(c2ccccc2)C(CN2CCCC2)c2ccccc2)cc1 (stereo unspecified) | 20 | 121% | 12µM* | -2 | 1%
CCCS(=O)(=O)N1CCC(C(=O)NCc2ccc3c(c2)OCO3)CC1 | -3 | -1% | 10% | 0 | .
Cc1ccc(CCNS(=O)(=O)c2ccc3c(c2)NC(=O)C(C)C(=O)N3)cc1 (stereo unspecified) | 3 | ? | 23% | -2 | 2%
CSc1ccc(NC(=O)CSc2nc3[nH]c(=O)cc(O)c3s2)cc1 | . | 299% | -1% | . | .
C/C(=N\NC(=O)c1ccco1)c1ccc(C(=O)O)s1 | 80* | -13% | 1% | 50* | 5%
CC(=O)Nc1ccc(-c2csc(NCc3ccco3)n2)cc1 | 44* | 0% | 162% | 48* | 23%
Cc1ccc2nc(-c3ccccc3)c(-c3ccccc3)nc2c1 | 9 | 32% | -8% | 11 | 6%
COC(=O)c1[nH]c2ccccc2c1NC(=O)C(C)N1CCN(C(=O)c2ccco2)CC1 (stereo unspecified) | -12 | 10µM* | ? | 2 | -2%
CCN(CC)c1ccc(NC(=O)C2CCCC2)cc1 | . | ? | ? | 22 | -7%
CCC(C)CCN1C(Nc2ccccc2)=NC[C@@H]1C (stereo partly specified) | -10 | 3% | 4% | 1 | -10%
Cc1ccccc1-n1nc2c(c1NC(=O)CCCl)CSC2 | -5 | -11% | -1% | -5 | -1%
COCCNC(=O)C(=O)Nc1cccc(Br)c1 | 40 | 88% | . | 23* | -7%
CC[C@H](C)[C@H]1O[C@]2(CC[C@@H]1C)C[C@@H]1C[C@@H](C/C=C(\C)[C@H](O[C@@H]3C[C@H](OC)[C@H](O[C@@H]4C[C@H](OC)[C@@H](O)[C@H](C)O4)[C@H](C)O3)[C@@H](C)/C=C/C=C3\CO[C@@H]4[C@H](O)C(C)=C[C@@H](C(=O)O1)[C@]34O)O2 | . | 4.8µM* | 1.2µM* | . | .
CCCCC(=O)OCc1nc2ccccc2s1 | 76 | 76% | 395% | 28* | -5%
CCCCC(=O)Nc1ccc(C(=O)NCCc2ccccc2)cc1 | 11 | ? | 13% | 31* | -3%
O=C(Nc1ccc2c(c1)CCC2)c1ccccc1Br | 63* | i | 65% | 34* | -8%
O=C(Nc1ccc(F)cc1)N1CCCCCC1 | 31* | -20% | 3% | 15* | 0%
CNc1ncnc2sc(-c3ccccc3)cc12 | 15 | 26% | -3% | 12 | .

Screening results: PubChem, National Center for Advancing Translational Sciences (NCATS)
